Active and inactive are the calls of the source.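 Rule for the calls, unless noted: active = compound that reduces growth-factor-driven endothelial tube area in a mixed cell culture, no cutoff stated; inactive = the rest.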
Tests used:
[1] = Wnt pathway potentiators raising nuclear beta-catenin – imaging, WNT3A-conditioned medium, mouse C2C12, NPC library, primary screen (AID 1117326; in the data active = nuclear beta-catenin stimulation mostly above about 4.2%, no sharp cut-off; inactive = mostly below about 10%; note: reference of the scale not given here); details: stronger effect = higher value
[2] = stimulators of insulin release from INS-1E, primary screen, cell-based, 5 mM glucose, NPC library (AID 1117329;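 active = compound raises insulin release from rat beta cells at 5 mM glucose, no numeric limit stated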; note: reference of the scale not given here); details: rat INS-1E insulin secretion, at 10 µM, stronger effect = higher value
[3] = growth inhibition of GSK3B-pretreated HCT116 cells – cell-based, CellTiter-Glo, 0.2 to 20 µM (AID 1117336;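 active = compounds lowering colon cancer cell viability after pretreatment blocking the GSK3B kinase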); details: HCT116 viability after GSK3B inhibitor, at 20 µM, stronger effect = higher value
[4] = inhibition of endothelial tube formation, primary screen, imaging, VEGF stimulated, CD31 staining, tube area, NPC library (AID 1117340); details: VEGF-stimulated ADSC/ECFC co-culture, at 10 µM, stronger effect = higher value
[5] = GLP1 release stimulators, primary, NCI-H716, NPC library (AID 1117341;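 active = compound raises GLP1 secretion from the human gut endocrine cells, with no numeric limit stated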; note: reference of the scale not given here); details: NCI-H716 cells, at 10 µM, stronger effect = higher value
[6] = HCT116 colon cancer cell growth inhibition, primary screen, CellTiter-Glo luminescence, NPC library (AID 1117342;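 active = compounds that lower survival of HCT116 colon cancer cells in the luminescence readout, no numeric limit stated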); details: at 20 µM (top of the series)
[7] = reduced SW480 viability measured with CellTiter-Glo, NPC library, primary (AID 1117343;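 active = compounds that lower viability of the colon cancer cells in the luminescence readout, with no numeric limit stated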); details: CellTiter-Glo luminescence; at 20 µM (top of the series)
[8] = NPC library primary testing for decreased DLD-1 cell viability via CellTiter-Glo (AID 1117346;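 active = compounds that lower survival of DLD-1 colon cancer cells in the luminescence readout, no cutoff given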); details: DLD-1 viability, CellTiter-Glo luminescence; at 20 µM (top of the series)

CN1C2CCC(C)(C)C1CC(OC(=O)C(O)(c1cccs1)c1cccs1)C2 (configuration not stated)
-0.6%: nuclear beta-catenin stimulation ([1]; stimulation, at 2 µM)
inactive: nuclear beta-catenin stimulation ([1]; at 10 µM) -1.7% | insulin secretion stimulation [2] 5.6% | viability decrease [3] 8% | tube area decrease [4] 4.7% | GLP1 secretion stimulation [5] -0.7% | inhibition of viability [6] 27.8% | viability decrease (inhibition) [7] 37.2% | viability decrease (inhibition) [8] 27.7%

CCOC(=O)c1ncn2c1CN(C)C(=O)c1c(I)cccc1-2
inactive: nuclear beta-catenin stimulation ([1]; at 10 µM) -0.1% | insulin secretion stimulation [2] 0.8% | viability decrease [3] 3.6% | tube area decrease [4] -12.8% | GLP1 secretion stimulation [5] -0.9% | inhibition of viability [6] 11.2% | viability decrease (inhibition) [7] -7.6% | viability decrease (inhibition) [8] -11.3%
-0.1%: nuclear beta-catenin stimulation ([1]; stimulation, at 2 µM)

O=C1C(I)=CC(=C(c2cc(I)c(O)c(I)c2)c2ccccc2C(=O)O)C=C1I
active: nuclear beta-catenin stimulation ([1]; at 10 µM) 43.7% | viability decrease [3] 98.7% | tube area decrease [4] 106% | inhibition of viability [6] 99.3% | viability decrease (inhibition) [7] 100% | viability decrease (inhibition) [8] 100%
1.8%: nuclear beta-catenin stimulation ([1]; stimulation, at 2 µM)
inactive: insulin secretion stimulation [2] -0.1% | GLP1 secretion stimulation [5] -3.3%

COc1cc(CC#N)cc(OC)c1OC
1.2%: nuclear beta-catenin stimulation ([1]; stimulation, at 2 µM)
inactive: nuclear beta-catenin stimulation ([1]; at 10 µM) 0% | insulin secretion stimulation [2] 2.2% | viability decrease [3] 2.6% | tube area decrease [4] 36.1% | GLP1 secretion stimulation [5] 4.1% | inhibition of viability [6] 22.6% | viability decrease (inhibition) [7] 15.5% | viability decrease (inhibition) [8] -1.6%

O=C1c2ccccc2C(=O)C1C(=O)C(c1ccccc1)c1ccccc1
-0.1%: nuclear beta-catenin stimulation ([1]; stimulation, at 2 µM)
inactive: nuclear beta-catenin stimulation ([1]; at 10 µM) 0.3% | insulin secretion stimulation [2] -2.2% | GLP1 secretion stimulation [5] -5% | inhibition of viability [6] 44.8%
active: viability decrease [3] 91.3% | tube area decrease [4] 78.8% | viability decrease (inhibition) [7] 120% | viability decrease (inhibition) [8] 99.3%

Nc1ccccc1
2%: nuclear beta-catenin stimulation ([1]; stimulation, at 2 µM)
active: viability decrease (inhibition) [7] 59.6%
inactive: nuclear beta-catenin stimulation ([1]; at 10 µM) 0.6% | insulin secretion stimulation [2] -2.4% | viability decrease [3] 4.9% | tube area decrease [4] -9.5% | GLP1 secretion stimulation [5] 1.1% | inhibition of viability [6] -9.9% | viability decrease (inhibition) [8] 26.8%

CC(Cc1ccccc1)NCc1ccccc1Cl (configuration not stated)
inactive: nuclear beta-catenin stimulation ([1]; at 10 µM) 0.1% | insulin secretion stimulation [2] 10.2% | viability decrease [3] 26.5% | tube area decrease [4] -19.5% | GLP1 secretion stimulation [5] 2.3% | inhibition of viability [6] 21.9% | viability decrease (inhibition) [8] 22.6%
0%: nuclear beta-catenin stimulation ([1]; stimulation, at 2 µM)
active: viability decrease (inhibition) [7] 51.1%

O=c1[nH]c2ccccc2n1C1CCNCC1
inactive: nuclear beta-catenin stimulation ([1]; at 10 µM) 0.8% | insulin secretion stimulation [2] -0.9% | viability decrease [3] -5% | tube area decrease [4] -5.4% | GLP1 secretion stimulation [5] 1.9% | inhibition of viability [6] -8.2% | viability decrease (inhibition) [7] -13.1% | viability decrease (inhibition) [8] 7.3%
-0.9%: nuclear beta-catenin stimulation ([1]; stimulation, at 2 µM)

— PubChem BioAssay
